Bioassay records (PubChem)
The list is not random: actives were taken first. Their share in the collection is about 1.2%.
Tb PGK inh = T. brucei PGK inhibition; AID 602233; PGK/GAPDH coupled, Kinase-Glo luminescence, 60 min; 380,000 tested, 0.043% active; Potency, µM (highest dose often 57.5 µM), for the others: at the top dose activity change, negative = inhibition, most hits filed as inhibitors; further: potency means the concentration at half of the fitted maximal effect; nearly all actives have a fitted effect of over 60% in size
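Luminescent ATP detection (Kinase-Glo Plus) follows a 60-minute room-temperature incubation, with wells lacking PGK as controls. Buffer: 100 mM TEA (pH 7.6), 5 mM MgCl2, 0.01% Tween-20. Coupling enzyme GAPDH (100 nM final) supplies unstable 1,3-BPG in-well.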
PI5P4K alpha inh = PI5P4K alpha (human) kinase inhibition | max response, % | AID 652105 | P48426 | PI5P4Kalpha enzyme, ADP-Glo luminescence, 60 min; stronger effect = lower value | 330,000 tested, 1.2% active; active means max response of -50% or lower; inconclusive means between -30% and -50%; inactive means -30% or higher; further: value at the top dose of about 77 µM
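ADP-Glo luminescence end-point read after a 60 min room-temperature kinase reaction of PI5P4Kalpha plus substrate, initiated with ATP at 5 microM final. Buffer: 0.038 M HEPES pH 7.4, EGTA, 0.1% CHAPS, 5% DMSO.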
Pin1 inhibitor = human Pin1 inhibition; Pin1 FP peptide displacement, HiFluor488, 10 min; 390,000 tested, 0.009% active; AID 504891; Potency, µM (doses to about 115 µM), for the others: at the top dose activity, negative = inhibition, usual class: inhibitors; active means well fitted inhibition curve with a large enough effect in the polarisation, with a control signal flat, not every such curve was filed as active; inconclusive means small, poorly fitted or top-dose-only effect, or effect the other way, or a change in a side signal; inactive means no such curve, though single readings can be large or run the other way; the % refers to the polarisation; further: potency means the concentration at half of the fitted maximal effect
Target sequence (Q13526 whole entry, looked up): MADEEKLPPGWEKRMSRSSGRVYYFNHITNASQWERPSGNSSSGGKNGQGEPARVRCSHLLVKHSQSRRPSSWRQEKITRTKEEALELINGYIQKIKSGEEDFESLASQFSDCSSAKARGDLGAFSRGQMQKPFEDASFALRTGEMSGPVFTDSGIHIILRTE
GoLoco inh red = RGS12 GoLoco-Gai1 interaction inhibition. P63096. Gai1:RGS12 GoLoco peptide FP, rhodamine, 10 min. Potency, µM (highest dose often 61.6 µM), for the others: top-dose activity, negative = inhibition, most hits filed as inhibitors. 230,000 tested, 0.44% active; active means well fitted inhibition curve with a large enough effect, not every such curve was filed as active; inactive means no such curve, though single readings can be large or run the other way; further: potency means the concentration at half of the fitted maximal effect; nearly all actives have a fitted effect of over 30% in size
PI4K2A inh = blocks human PI4K2A kinase activity | AID 1346378 | purified PI4K2A, ADP-Glo luminescence, 1 h; stronger effect = lower value | activity change, negative = inhibition, % at 76.9 µM | Q9BTU6 | 420,000 tested, 0.13% active; in the data active means activity change below about -50%; inconclusive means mostly about -30% to -49%;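 further: -100% = wells without enzyme as full effect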
Target sequence (Q9BTU6 whole entry, looked up): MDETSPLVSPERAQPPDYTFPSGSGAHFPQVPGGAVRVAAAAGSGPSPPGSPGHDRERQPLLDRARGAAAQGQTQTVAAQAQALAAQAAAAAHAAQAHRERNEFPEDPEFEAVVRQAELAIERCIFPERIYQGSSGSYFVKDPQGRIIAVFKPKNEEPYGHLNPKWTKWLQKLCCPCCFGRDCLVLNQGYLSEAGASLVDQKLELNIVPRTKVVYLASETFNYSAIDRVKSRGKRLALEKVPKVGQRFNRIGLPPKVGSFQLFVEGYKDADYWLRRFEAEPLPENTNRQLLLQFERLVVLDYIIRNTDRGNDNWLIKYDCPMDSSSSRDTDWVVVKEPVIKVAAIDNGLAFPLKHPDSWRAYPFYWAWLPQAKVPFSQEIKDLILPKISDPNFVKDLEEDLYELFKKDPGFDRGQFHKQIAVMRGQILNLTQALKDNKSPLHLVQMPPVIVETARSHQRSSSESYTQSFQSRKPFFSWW
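ADP-Glo luminescence measured ADP generated by PI4K2A enzyme (4 ug/mL before mixing) with 1.2 mM PI substrate (pre-mix) and 300 microM ATP (pre-mix). Tris pH7.5 buffer with MgCl2, Triton X-100; 1 h reaction at ambient temperature.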
GCN5L2 inh = GCN5L2 (KAT2A) acetyltransferase inhibition; AID 504327; GCN5L2 HAT assay, ThioGlo1 CoA-SH fluorescence; Potency, µM (highest dose often 58.9 µM), without a hit: top-dose activity change, negative = inhibition, most hits filed as inhibitors; Q92830; 390,000 tested, 0.21% active; further: potency means the concentration at half of the fitted maximal effect
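ThioGlo1-coupled HAT assay: 20nM GCN5L2, 70uM acetyl-CoA, 75uM H3(1-25) peptide, pH 7.5. Fluorescence read at 340/540nm at start and after 20 min at room temperature.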
* hit, by the source's call; i = inactive; u = inconclusive; x = no result given; ! = repeats disagree; [ ] = another dose, or the depositor's remark. Unless noted, the call rests on the fitted dose curve; in most records, active means well fitted curve in the direction sought with a large enough effect; inconclusive means small, poorly fitted or top-dose-only effect, or another doubt; inactive means no such curve, though single readings can be large; an effect the other way counts as inactive or inconclusive. Unless noted, on the % scale 0 is the no-effect control and ±100 the full control effect.

SMILES	Tb PGK inh	PI5P4K alpha inh	Pin1 inhibitor	GoLoco inh red	PI4K2A inh	GCN5L2 inh
COc1cc([C@@H]2c3cc4c(cc3[C@@H](O[C@@H]3O[C@H]5CO[C@@H](C)O[C@@H]5[C@@H](O)[C@H]3O)[C@@H]3COC(=O)[C@@H]23)OCO4)cc(OC)c1O	x	x	x	28µM*	x	x
Cc1cc(C)c2nc(-c3ccccn3)cc(C(=O)Nc3ccc(S(=O)(=O)Nc4cc(C)on4)cc3)c2c1	-13%	x	x	51%	-8	u
Cc1ccc(C(OCC(C)(C)C[N+](C)(C)C)c2ccccc2)cc1 (stereo unspecified)	-7%	-2	3%	8.9µM*	4	-18%
CCn1c(/C=C2\C(=O)N(C(C)C)c3ccccc32)nc2ccccc2c1=O	-9%	4	-4%	0%	0	1%
O=C(NN=Cc1c[nH]c2ccccc12)NN=Cc1c[nH]c2ccccc12	-6%	-89*	x	x	1	x
COc1ccc(-c2cc3ccc(O)c(CN4CCN(CCO)CC4)c3oc2=O)cc1OC	x	x	u	x	-4	18µM*
CCOC(=O)C1=C(C)N(CCCC(=O)O)C(=O)NC1c1cccs1 (stereo unspecified)	-1%	-66*	-3%	x	0	x
COC(=O)C[C@H]1CC[C@H](NC(=O)Cc2ccccc2)[C@@H](CO)O1	x	2	x	x	-5	x
CC(=O)Nc1ccc(S(=O)(=O)NC2(C(F)(F)F)C(=O)Nc3c2c(=O)[nH]c(=O)n3-c2cccc(Cl)c2)cc1 (stereo unspecified)	6%	x	-8%	x	2	-1%
CC1COCC(C)N1C1=C(Cl)C(=O)c2ccccc2C1=O (stereo unspecified)	3%	-70*	2%	x	-16	x
COc1cc(N)c(C(=O)c2nccc3cc(OC)c(OC)cc23)cc1OC	9%	3	0%	x	0	-3%
C=C(CCC12O[C@H](C(=O)O)[C@@](O)(C(=O)O)[C@](C(=O)O)(O1)[C@H](OC(=O)/C=C/[C@@H](C)C[C@@H](C)CC)[C@H]2O)[C@@H](OC(C)=O)[C@H](C)Cc1ccccc1	x	x	x	-2%	x	5µM*
CC(C)(CS(=O)(=O)[O-])NC(=O)CC[N+](C)(C)CCO	2.2µM*	u	x	2%	-21	-17%
COc1ccc(OC)c(/C=C2\SC(=S)N(NS(=O)(=O)c3ccc(C)cc3)C2=O)c1	-11%	-67*	22%	x	-4	u
Cc1ccc(C)n1-c1nc(=S)[nH][nH]1	-5%	x	-2%	-4%	-10	18µM*
CCOC(=O)C1=C(COC(=O)/C=C/c2ccc([N+](=O)[O-])cc2)NC(=O)NC1C (stereo unspecified)	-4%	u	9%	x	-17	-15%
NNC(=S)Nc1cc(S(=O)(=O)N2CCOCC2)ccc1N1CCOCC1	-7%	-1	-9%	7%	-3	0%
O=C1NC(=S)SC1=Cc1ccc(F)cc1	4%	-71*	-10%	x	-4	x
Cc1ccc(NC(=O)Cc2ccsc2)cc1S(=O)(=O)N1CCOCC1	-2%	-5	-5%	x	-1	-2%
Cc1ccc(Nc2ncc3c(=O)[nH][nH]c(=O)c3n2)cc1	-2%	-61*	0%	x	0	x
O=c1c2c([N+](=O)[O-])cc([N+](=O)[O-])cc2sn1-c1ccc(Br)cc1	1%	-85*	-18%	5µM*	-9	7.1µM*
Nc1nc(Sc2ccc([N+](=O)[O-])c3nonc23)c2[nH]cnc2n1	u	-84*	u	1.6µM*	-52*	x
Cc1ccc(NC(=O)c2cc(N3C(=O)CCC3=O)ccc2N2CCOCC2)cc1	i	5	-10%	2%	0	-5%
Cc1ccc2nc(N3C(=O)C(O)=C(C(=O)c4ccc(C)o4)C3c3ccc(O)cc3)sc2c1 (stereo unspecified)	-5%	-58*	29%	x	7	u
CC1(COc2ccc(CC3SC(=O)NC3=O)cc2)CCCCC1 (stereo unspecified)	x	x	x	1%	-1	25µM*!
SMILES	Tb PGK inh	PI5P4K alpha inh	Pin1 inhibitor	GoLoco inh red	PI4K2A inh	GCN5L2 inh
COC(=O)c1cc(C)nc(Sc2ccccc2N)n1	i	u	1%	-18%	0	1%
CC1CCCCC1NC(=O)Cn1cnc2sccc2c1=O (stereo unspecified)	i	7	1%	x	-1	-25%
CCCCCCCn1ccc(=N)cc1	-3%	-8	-3%	16µM*	-1	-1%
COc1ccc(CCC(=O)N2c3ccccc3N=C(c3ccc4c(c3)OCO4)C2C(=O)Nc2ccc(OC)cc2)cc1 (stereo unspecified)	x	-1	x	x	1	x
O=c1cc(-c2ccccc2)[nH]n1-c1ccccc1	-3%	0	5%	x	-8	x
O=c1ccc2ccc(O[C@@H]3O[C@H](CO)[C@@H](O)[C@H](O)[C@H]3O)c(O)c2o1	-1%	-7	1%	2%	-2	1%
CCN(C(=O)COC(=O)c1cc(Cl)ccc1OC)c1c(N)n(Cc2ccccc2)c(=O)[nH]c1=O	i	1	-1%	x	1	-1%
CC(C)c1nnc(NC(=O)c2cc3ccccc3o2)s1	-1%	-3	-1%	x	-1	-4%
O=C(NCc1ccc(Cl)cc1)c1cccc(NC2=NC3CS(=O)(=O)CC3S2)c1 (stereo unspecified)	11%	4	0%	x	2	28µM*
COc1ccc(N2CCN(C(=O)c3ccc(Cn4nc(C)c([N+](=O)[O-])c4C)o3)CC2)cc1	-5%	2	-10%	x	-6	-4%
Cc1ccccc1OCC(O)CN(Cc1ccccc1O)C1CCCCC1 (stereo unspecified)	8%	8	u	-13%	1	-11%
O=C1c2ccc(-c3ccc(F)cc3OCc3ccccc3)cc2S(=O)(=O)c2cccc(C(=O)N3CCN(c4ncc(Br)cn4)CC3)c21	1%	-9	4%	x	0	-3%
CN(C)S(=O)(=O)c1cccc(NC(=O)COC(=O)C2CCN(C(=O)c3ccc(F)cc3)CC2)c1	1%	-6	7%	x	1	-1%
COC1=CC(=O)c2c(ccc3ncnc(N)c23)C1=O	u	-23	x	x	-58*	x
CCn1c(N)c(C(=O)NC)sc1=S	i	-59*	-3%	-14%	-1	-23%
Cn1c2ccccc2c2cc(/C=N/NC(=O)c3ccc(O)cc3O)ccc21	-6%	-62*	26%	x	0	-27%
Cc1cc(N2C(=O)C(O)=C(C(=O)c3cc4ccccc4o3)C2c2cccc(Cl)c2)no1 (stereo unspecified)	-5%	-81*	u	x	0	u
Cc1c(NC(=O)C23CC4CC(CC(C)(C4)C2)C3)c(=O)n(-c2ccccc2)n1C	-6%	0	0%	7%	8	20µM*
CCOC(=O)Cc1csc(NC(=O)CSc2nc(-c3ccccc3)c(C#N)c(=O)[nH]2)n1	-1%	-65*	3%	5%	-9	-2%
